tim10-1 inh – growth inhibitors of tim10-1 mutant yeast; S. cerevisiae tim10-1 ts strain growth, BacTiter-Glo, 24 h; inhibition, % at 20 µM; actives 2.2% (n = 330,000); AID 463190;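 active means inhibition of at least 40%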;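 further: mutant grown at 25 °C; 0% = DMSO wells with yeast and 100% = wells holding no yeast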
B2AR ag – agonists of human beta-2 adrenergic receptor inducing internalization. response, % (no concentration beside the values). AID 504454. P07550. Am2.2-beta2AR cells, FAP receptor internalization, flow cytometry. actives 0.43% (n = 340,000);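 active means response above a set limit, near 3 SD of response in nonfluorescent compounds, cut at about 42% in these data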
Target sequence (P07550 whole entry, looked up): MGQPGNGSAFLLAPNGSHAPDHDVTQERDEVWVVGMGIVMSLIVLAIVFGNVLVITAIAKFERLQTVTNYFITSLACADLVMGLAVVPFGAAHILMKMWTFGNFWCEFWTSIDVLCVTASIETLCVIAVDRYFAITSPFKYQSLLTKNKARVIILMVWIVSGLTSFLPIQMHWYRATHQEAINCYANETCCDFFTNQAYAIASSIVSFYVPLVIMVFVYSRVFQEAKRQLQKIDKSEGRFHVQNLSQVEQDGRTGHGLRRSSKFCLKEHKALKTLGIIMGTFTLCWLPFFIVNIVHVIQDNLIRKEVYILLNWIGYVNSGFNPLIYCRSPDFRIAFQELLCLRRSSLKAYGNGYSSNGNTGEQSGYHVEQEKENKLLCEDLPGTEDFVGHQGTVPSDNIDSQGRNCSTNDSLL
TIM10 inh – inhibits growth of TIM10 yeast strain; S. cerevisiae TIM10 strain growth, BacTiter-Glo luminescence, 24 h; inhibition, % at 10 µM; actives 1.4% (n = 330,000); AID 463195;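 active means inhibition of 40% or more at the single tested concentration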;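 further: wild-type TIM10 isogenic control strain grown at permissive 25 °C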
tim23-1 inh – growth inhibitors of tim23-1 mutant yeast; actives 1.3% (n = 330,000); AID 463212; S. cerevisiae tim23-1 growth, BacTiter-Glo luminescence, 24 h; inhibition, % at 20 µM;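 active means growth inhibition of the mutant yeast at or above 50%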;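 further: temperature-sensitive mutant grown at 25 °C; plate controls were DMSO-treated mutant yeast for no effect and medium wells lacking yeast for full effect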
PfHsp90 yeast 2 – inhibits growth of yeast expressing Plasmodium falciparum Hsp90 | S. cerevisiae expressing PfHsp90, BacTiter-Glo ATP, 48 h; yeast lacking PDR1 and PDR3 efflux regulators | inhibition, % at 9.4 µM | actives 0.32% (n = 310,000);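 active means every replicate shows inhibition above about 80%, whatever the replicate mean, limit read from the data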;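 further: 0% = DMSO neutral controls and 100% = 20 µM radicicol positive controls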
tim10-1 confirm – tim10-1 yeast growth inhibition, confirmed | S. cerevisiae tim10-1 ts strain growth, BacTiter-Glo, 24 h | inhibition, % at 20 µM | actives 56% (n = 7,400) | AID 463213 | shares compounds with tim10-1 inh;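 active means inhibition of yeast growth at or above a set limit in either of two repeat tests at 20 µM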;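 further: tim10-1 mutant grown at permissive 25 °C to find synthetic lethal compounds; 0% = DMSO yeast wells and 100% = medium wells without yeast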
* marks the source's active call; other numbers are inactive results; . = no result shown. Rows were chosen to be rich in hits. Some 3.8% of all compounds tested hit in one or more screens of this group.

SMILES	tim10-1 inh	B2AR ag	TIM10 inh	tim23-1 inh	PfHsp90 yeast 2	tim10-1 confirm
O=c1c2c([nH]n1-c1ccccc1)CCCC2	46*	-9	20	39	-32	27
CCCCC(CC)Cn1c(O)c(/C=C2\C=NN=C2c2ccccc2)sc1=S (stereo not given)	8	6	3	1	-9	.
CCCn1nc(NS(C)(=O)=O)c2cc3cccc(C)c3nc21	42*	0	27	34	.	35*
O=C1NC(Cc2ccccc2)c2nc3ccccc3c(=O)n2-c2cc(Cl)ccc21 (stereo not given)	11	.	3	12	.	.
CCC(OC(=O)c1ccco1)C(=O)NCc1ccc2c(c1)OCO2 (stereo not given)	1	5	14	2	1	.
O=C(Nc1ccc2nn(-c3ccc(F)cc3)nc2c1)c1cccnc1	-3	10	12	14	31	.
Nc1c(C(=O)Nc2ccc3c(c2)OCCO3)nnn1Cc1cccc(Cl)c1	17	12	11	23	.	.
COc1ccccc1NC(=O)CSC1CC(=O)N(c2ccc3c(c2)OCO3)C1=O (stereo not given)	47*	1	20	31	3	45*
Cc1c(OCC(=O)NCCCN2CCOCC2)ccc2c3c(c(=O)oc12)CCCC3	46*	-5	25	9	-4	26
CC(=O)N1c2ccccc2Sc2ccccc21	-6	9	-13	-4	-9	.
C/C(=N\Nc1cccc(C(F)(F)F)c1)c1ccc(O)cc1	45*	2	9	16	9	-10
Nc1ccn(C2OC(COC(=O)C34CC5CC(CC(C5)C3)C4)C(O)C2O)c(=O)n1 (stereo not given)	.	0	.	.	12	.
COc1ccc(C)c2sc(N(CCN(C)C)C(=O)c3ccc4ccccc4c3)nc12	44*	13	33	28	-28	26
CC(C)(C)C(=O)OCc1nc(-c2ccc(Cl)cc2)cs1	45*	8	24	23	-17	42*
CCOc1ccc(C(=O)CN2CCN(S(=O)(=O)c3ccc(OC)cc3)CC2)cc1	42*	1	23	48	17	42*
Cc1ccc(NC(=O)c2ccc3c(c2)N(CC(=O)NC(C)C)C(=O)C(C)(C)O3)cc1	21	-1	3	11	10	.
Oc1c(CN2CCN(c3ccccn3)CC2)cc(Cl)c2cccnc12	52*	2	25	46	-9	19
OCC[C@@H]1C[C@@H](O)[C@H](O)[C@@]2(Cc3ccccc3O2)O1	10	0	14	14	-8	.
CC(C)/C(=N\NS(=O)(=O)c1ccc(Br)cc1)c1cccs1	41*	5	21	36	9	34*
O=S(=O)(c1ccc(Cl)c(NC(=S)Nc2ccccc2N2CCOCC2)c1)N1CCOCC1	33	-1	14	29	-10	.
CC(=O)c1cccc(NC(=O)CN2C(=O)C(=O)N(Cc3ccco3)C2=O)c1	-3	-10	-7	-5	.	.
Cc1ccc(OCC(=O)N/N=C\c2cn(C)c3ccccc23)c([N+](=O)[O-])c1	41*	-10	13	-3	-14	15
O=C(Oc1cccc2c(O)cccc12)c1ccco1	.	2	.	.	-5	.
CCOC(=O)C1=CN(C(C)C)CCC1=O	.	0	.	.	5	.
CC1CCCC2(C1)NC(=S)c1c(sc3c1CCCC3)N2 (stereo not given)	42*	0	12	31	5	23
C=CCn1c(SCc2ccccc2C#N)nnc1-c1cc(Br)ccc1O	44*	9	5	44	-24	23
CCCCCCCC(=O)N/N=C/c1ccc(Br)cc1	54*	-1	32	22	-19	6
Cn1c(SCC(=O)NC2CC2)nnc1-c1cccs1	-2	-4	7	2	9	.
Cc1ccc(N=Nc2c(C)[nH]n(C(N)=S)c2=O)cc1	34	-4	19	7	-57	.
